Screening data deposited in PubChem BioAssay by National Center for Advancing Translational Sciences (NCATS).
CtBP-E1A inh: inhibitors of CtBP/E1A interaction. AlphaScreen GST-E1A/His-CtBP binding, 1536-well; active compounds read low. 340,000 tested, 0.49% active. activity change, % (no concentration beside the values); in the data active = activity change below about -65%; inconclusive = mostly about -30% to -63%
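GST-E1A and His-tagged CtBP (125 nM each as 5X stock) were preincubated with pin-transferred compound for 2 h at 37 °C in the dark, then glutathione donor and nickel acceptor beads were added for 1 h before AlphaScreen reading.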
TDP1 block: inhibitors of human tyrosyl-DNA phosphodiesterase TDP1. Q9NUW8. Potency, µM (series often up to 130 µM), without a hit: top-dose activity change, negative = inhibition, hits mostly inhibitors. 350,000 tested, 0.28% active. recombinant TDP1, AlphaScreen DNA substrate cleavage; note: potency is the fitted concentration of half-maximal effect; nearly all actives have a fitted effect of over 40% in size
Target sequence (Q9NUW8 whole entry, looked up): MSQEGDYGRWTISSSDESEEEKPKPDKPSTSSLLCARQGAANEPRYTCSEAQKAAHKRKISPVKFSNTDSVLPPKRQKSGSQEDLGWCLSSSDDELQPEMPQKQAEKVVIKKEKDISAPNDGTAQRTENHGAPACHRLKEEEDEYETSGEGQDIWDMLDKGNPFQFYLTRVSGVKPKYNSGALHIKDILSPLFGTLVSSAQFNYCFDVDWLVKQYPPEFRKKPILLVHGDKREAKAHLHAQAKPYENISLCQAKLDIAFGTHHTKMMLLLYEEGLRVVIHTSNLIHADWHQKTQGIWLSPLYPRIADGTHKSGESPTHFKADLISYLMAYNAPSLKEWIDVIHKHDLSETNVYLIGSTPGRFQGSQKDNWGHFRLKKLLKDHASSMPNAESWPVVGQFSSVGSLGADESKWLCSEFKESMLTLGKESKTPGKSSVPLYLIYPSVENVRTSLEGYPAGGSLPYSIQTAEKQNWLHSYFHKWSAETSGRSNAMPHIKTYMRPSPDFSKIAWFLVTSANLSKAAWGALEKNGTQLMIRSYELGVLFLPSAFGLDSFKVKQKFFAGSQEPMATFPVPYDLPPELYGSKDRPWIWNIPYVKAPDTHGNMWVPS
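Recombinant E. coli-expressed Tdp1 (1 nM) preincubated with compound 15 min at RT, then 5'-biotin/3'-phosphotyrosine-FITC DNA substrate (15 nM) added for 5 min. AlphaScreen beads (10 ug/ml) added, 10 min RT; tyrosine-FITC cleavage read as signal loss.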
TDP1 cell noCPT: qHTS for Inhibitors of human tyrosyl-DNA phosphodiesterase 1 (TDP1): qHTS in cells in absence of CPT; DT40 Tdp1-/- hTDP1 cells, no CPT, ATP luminescence, 48 h; Potency, µM (titrated, usually from 46.2 µM), without a hit: top-dose activity change, negative = growth inhibition, hits mostly inhibitors; 420,000 tested, 15% active; note: potency is the fitted concentration of half-maximal effect; nearly all actives have a fitted effect of over 55% in size
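Chicken DT40 Tdp1-/- cells stably complemented with human TDP1 were seeded at 400 cells/well with DMSO in place of 20 nM camptothecin. After compound pinning, cells grew at least 48 hr at 37 °C; viability read by CellTiter-Glo luminescence.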
DT40 TDP1 CPT: DT40-hTDP1 cell growth loss with CPT. AID 686979. 420,000 tested, 12% active. Potency, µM (titrated, usually from 46.2 µM), without a hit: at the highest dose activity change, negative = growth inhibition, actives largely listed as inhibitors. chicken DT40 Tdp1-/-;hTDP1 cells + 20 nM CPT, ATP luminescence, 48 h; note: potency is the fitted concentration of half-maximal effect; nearly all actives have a fitted effect of over 55% in size
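Cell growth measured by CellTiter-Glo luminescence after a minimum 48 h, 37 C compound exposure with 20 nM CPT in Tdp1-knockout DT40 cells stably expressing hTDP1, seeded 400/well; qHTS titration format.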
IL1B secr inh: inflammasome signaling inhibition, IL-1 beta readout. 360,000 tested, 4.7% active. activity change, % at 57.5 µM. THP-1 LPS/ATP IL-1B secretion, AlphaLISA, 16 h; active compounds read low; in the data active = activity change below about -50%; inconclusive = mostly about -30% to -49%
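Secreted IL-1B measured by AlphaLISA bead assay after 16 h compound exposure of THP-1 cells; compounds (final up to 57.5 uM) added 1 h before LPS (250 ng/mL) and ATP (1.25 mM) stimulation; lower signal means less secretion.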
Six1-Eya2 inh: blocks human Six1 binding to Eya2 | Q15475+O00167 | AlphaScreen GST-Six1/His-Eya2 binding, biochemical; active compounds read low | activity change, % (test concentration not listed) | 360,000 tested, 0.56% active; in the data active = activity change below about -65%; inconclusive = mostly about -30% to -63%
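Homogeneous AlphaScreen proximity assay pairing GST-Six1 with His-tagged Eya2 (added as 5X mix: 250 nM and 500 nM) in 50 mM Tris pH 8.0, 300 mM NaCl, 1 mM TCEP. Glutathione donor and nickel acceptor beads; 1 h, 37 °C, dark.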
An asterisk follows results filed as active; u = inconclusive; x = no result given; [ ] = dose if it differs, or a comment. Compounds with a hit are over-represented: about 18% of the library has one in this group of screens. Unless noted, calls come from the whole dose curve; as a rule, active = well fitted curve in the direction sought with a large enough effect; inconclusive = small, poorly fitted or top-dose-only effect, or another doubt; inactive = no such curve, though single readings can be large; an effect the other way counts as inactive or inconclusive. % is set by controls: 0 for no effect and ±100 for the full control effect.

SMILES	CtBP-E1A inh	TDP1 block	TDP1 cell noCPT	DT40 TDP1 CPT	IL1B secr inh	Six1-Eya2 inh
CC1=C(/C=C/C(C)=C/C=C/C(C)=C/C=C/C=C(C)/C=C/C=C(C)/C=C/C(=O)[C@]2(C)CC(O)CC2(C)C)C(C)(C)CC(O)C1 (some centres not stated)	x	11%[56.1 µM]	9%	20%	x	x
CCOc1ccc2ncc3c(-c4ccccc4)nn(CC(=O)Nc4cccc(F)c4)c3c2c1	x	3%	-11%	-7%	x	x
Cc1ccccc1C(=O)N1CCN(c2ccc(NC(=O)c3ccc([N+](=O)[O-])o3)cc2)CC1	3	10%	2.3µM*	5.2µM*	-95*	4
O=C(O)Cc1csc(-c2ccccc2)n1	-1	-3%	-8%	-8%	35	-3
O=[N+]([O-])c1cc(Cl)cc(/C=N\Nc2ccccn2)c1O	-87*	13%	5.2µM*	5.2µM*	126	-95*
Oc1ccc(CNc2cccc(F)c2)c2cccnc12	x	1%	x	x	x	x
O=C(Nc1ccc([N+](=O)[O-])cn1)c1cc(-c2cccc(Cl)c2)nc2ccccc12	7	1%	u	u	0	5
CCOC(=O)c1c(C)c(-c2ccccc2)n(CC(=O)NCCC(C)C)c1C	2	0%	10µM*	u	9	3
O=C(COC(=O)/C=C/c1ccco1)NCc1ccco1	x	x	5%	-11%	3	-17
COc1ccc(O)c(-c2cc(-c3ccc(F)cc3)n[nH]2)c1	-8	x	u	-25%	-51*	-10
COc1ccc(OC)c(C=Cc2ccc([N+](=O)[O-])cc2)c1	-17	x	u	-12%	-16	5
COc1ccc(N(CC(=O)NCc2ccco2)S(=O)(=O)c2ccc(C)cc2)cc1OC	17	13%[0.0935 µM]	-38%	2%	13	6
CCc1ccc(CN2CCc3nc(N4CCN(c5ccccc5F)CC4)ncc3C2)cc1	x	6%	18µM*	u	x	x
Nn1c(SCc2cn3ccsc3n2)nnc1-c1ccncc1	10	3%	0%	-3%	18	7
Cc1nn(C2CCS(=O)(=O)C2)c(Cl)c1/C=C/C(=O)OCC(=O)Nc1ccc2c(c1)OCO2 (configuration not stated)	6	0%	-27%	u	22	-1
Cn1nnnc1SCC1=C(C(=O)O)N2C(=O)[C@@H](NC(=O)[C@H](O)c3ccccc3)[C@H]2SC1	-22	16µM*	u	0%	-11	1
O=[N+]([O-])c1ccc(CNc2ccc(F)cc2)s1	-8	8%	u	-14%	-85*	-2
Cc1ccccc1OCCCn1c(CCNC(=O)C2CCCCC2)nc2ccccc21	x	3%	16µM*	13µM*	x	x
CCCC(=O)Nc1cc(C(=O)O)ccc1S(=O)(=O)c1ccc(C)cc1	0	-8%	5%	5%	19	0
CCOc1c(O)ccc(C2NC(=O)NC(C)=C2C(=O)OC)c1[N+](=O)[O-] (configuration not stated)	0	x	-10%	1%	15	-3
CCC1NC(=S)NC(C)=C1C(=O)c1ccccc1 (configuration not stated)	-7	0%	2%	0%	-14	-5
CCCc1nnc(NC(=O)Cc2coc3cc(C)cc(C)c23)s1	x	6%	-23%	-18%	x	x
COc1c(Cl)cnn(-c2ccccc2)c1=O	13	3%	-7%	7%	-75*	10
CC(C)(C)OC(=O)NCCCCCNC(=O)c1[nH]cnc1C(=O)N[C@@H](CCCCNC(=O)OC(C)(C)C)C(=O)OC(C)(C)C	1	8%	16µM*	16µM*	-21	4
C=CCC1c2cccc(C(=O)OC)c2C(=O)N1c1ccccc1 (configuration not stated)	-2	3%	u	u	4	6
SMILES	CtBP-E1A inh	TDP1 block	TDP1 cell noCPT	DT40 TDP1 CPT	IL1B secr inh	Six1-Eya2 inh
N#C/C(=C(/O)CCl)c1nc2ccccc2[nH]1	4	10%	5.2µM*	2.6µM*	-95*	-13
CN(Cc1ccccc1)c1nc(-c2ccc(F)cc2)cc(C(F)(F)F)n1	x	22µM*	u	u	x	x
COc1ccc([C@H]2C[C@H](O)[C@@H](n3cc(C4CC4)nn3)CN2Cc2cccs2)cc1	-6	x	12µM*	u	15	-6
COc1ccccc1N(C(=O)c1snc(C(N)=O)c1N)C(C(=O)NCCC(C)C)c1ccco1 (configuration not stated)	3	-4%	-29%	u	-19	2
Cc1nonc1C(=O)N1CCCC(Nc2ccc(C(C)C)cc2)C1 (configuration not stated)	x	9%	2.3µM*	33%	0	-1
Cc1cccc(C(=O)NNC(=O)c2ccc(-c3ccccc3)cc2)c1	-2	-5%	u	u	-2	6
Cc1cc(-c2nnc(CSc3nnc(NC(=O)c4ccc(C(C)(C)C)cc4)s3)o2)ccc1[N+](=O)[O-]	-11	x	21µM*	u	0	-4
CCOC(=O)CSc1nnc(NCC(=O)OC(C)C)c(=O)[nH]1	0	2%	23µM*	10µM*	14	2
CC[C@]12c3[nH]c4ccccc4c3CCN1C(=O)C(CC(=O)NC/C=C(\C)CCC=C(C)C)C[C@@H]2C(=O)N1CCN(C(=O)C2CC2)CC1 (some centres not stated)	-4	3%	15µM*	21µM*	u	-4
CCc1ccc(S(=O)(=O)/N=C2/C=C(Sc3ncn[nH]3)C(=O)c3ccccc32)cc1	0	9%	0.73µM*	0.65µM*	-99*	-11
COc1cccc(NC(=O)CCc2c(C)nc3c4cccnc4nn3c2C)c1	x	6%	18µM*	u	x	x
COc1ccccc1-c1oc2ccccc2c(=O)c1O	x	4%[56.1 µM]	u	u	x	x
C[C@]12CCC3c4ccc(O)cc4CCC3C1CC/C2=N\N (some centres not stated)	-1	x	u	-26%	7	17
Cc1ccc(NC(=O)CSc2nccn2-c2ccccc2)cc1	x	12%	u	u	x	x
O=C(CNC(=O)c1ccc(OC(F)F)cc1)NCC1(N2CCOCC2)CCCCC1	0	1%	3%	-23%	-7	1
